# Experimental data: the supplement of paper PMC8699584
# “And” between values parts separate entries of the source, which are not always exact repeats. Equal values may be shown once. Where a name gives a salt, the structure may show the parent alone. ± gives the standard deviation of the averaged measurements.
# System: Molm13
# Test: cell viability relative to DMSO control (bortezomib = 0%); higher = less growth inhibition
# Conditions: 10 nM; 72 h
# How it was run: (§1)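 FLT3-ITD+ acute myeloid leukemia cells were dispensed onto a library of 679 approved and investigational compounds in 384-well plates, at 1000 cells per well in 50 µL and a single 10 nM dose, for 72 h. The screen was run in duplicate. Cell viability was read by CellTiter-Glo luminescence on an EnVision reader. Values were converted to percentages by per-plate linear regression between DMSO-treated cells (100%) and positive-control-treated cells (0%).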
row,Structure (SMILES),cell viability
1,Oc1c2ccccc2c2c3c(cccc13)N=N2,114% and 102%
2,Oc1ccc2c(c1)OCO2 [Sesamol],103 ± 1.4%
3,Cc1ccc(NC(=O)c2ccc(CN3CCN(C)CC3)cc2)cc1Nc1nccc(-c2cccnc2)n1 [Imatinib Mesylate (STI571)],105 ± 13%
4,CCOc1cc(C(=O)N2CCC(N3CCN(C)CC3)CC2)ccc1Nc1ncc2c(n1)N(C1CCCC1)c1ccccc1C(=O)N2C,111 ± 7.2%

# System: Mv4-11
# Test: as above
# Conditions: 10 nM; 72 h
# How it was run: as §1
row,Structure (SMILES),cell viability
1,COc1cc2ncnc(Nc3ccc(O)cc3)c2cc1OC [Janex 1],111 ± 5.3%
2,N#Cc1c(NC(=O)c2cccc3ccccc23)sc2c1CCCC2,114 ± 4.2%
3,CN(C)Cc1cccc(N/C(=C2\C(=O)Nc3cc(C(N)=O)ccc32)c2ccccc2)c1,134 ± 3.4%
4,Cc1ncc(CO)c(CO)c1O [Pyridoxine],114 ± 20%
5,CCS(=O)(=O)c1cccc(-c2cc(C(=O)NC3CCN(C)CC3)c(C)c3[nH]c4ncc(C)cc4c23)c1,90.6 ± 3.5%
6,O=C1NC(=O)/C(=C/c2ccc(-c3ccc(F)cc3O)o2)S1,95.5 ± 9.9%
7,CS(=O)(=O)c1ccc(-c2nc(-c3ccc(F)cc3)c(-c3ccncc3)[nH]2)cc1,100.3 ± 0.91%
8,Cc1cnc(-c2cnc(NCCNc3ccc(C#N)cn3)nc2-c2ccc(Cl)cc2Cl)[nH]1,105% and 110%
9,Cc1nc(Nc2ncc(C(=O)Nc3c(C)cccc3Cl)s2)cc(N2CCN(CCO)CC2)n1 [Dasatinib monohydrate],106 ± 9.4%
10,CC(=O)CC(c1ccccc1)c1c(O)c2ccccc2oc1=O (centres undefined) [Warfarin sodium],114 ± 4.9%
11,COc1ccc(C2CC(=O)c3c(O)cc(OC4OC(COC5OC(C)C(O)C(O)C5O)C(O)C(O)C4O)cc3O2)cc1OC (centres undefined) [Methyl hesperidin],117 ± 20%
12,O=C(O)c1cc(O)c2c(c1)[C@@H]([C@H]1c3cc(C(=O)O)cc(O)c3C(=O)c3c(O[C@@H]4O[C@H](CO)[C@@H](O)[C@H](O)[C@H]4O)cccc31)c1cccc(O[C@@H]3O[C@H](CO)[C@@H](O)[C@H](O)[C@H]3O)c1C2=O [Sennoside B],91.4 ± 16%
13,CS(=O)(=O)N1CCN(Cc2cc3nc(-c4cccc5[nH]ncc45)nc(N4CCOCC4)c3s2)CC1,106.7 ± 0.54%
14,COc1cc2c(Oc3ccc4[nH]c(C)cc4c3F)ncnc2cc1OCCCN1CCCC1 [Cediranib (AZD2171)],107 ± 10%
15,COc1cc2nccc(Oc3ccc(NC(=O)Nc4ccc(F)cc4F)c(F)c3)c2cc1OC,103 ± 5.7%
16,C=CC(=O)Nc1cccc(Nc2nc(Nc3ccc(Oc4ccnc(C(=O)NC)c4)cc3)ncc2F)c1,108 ± 9.3%
17,Cn1cc(C2=C(c3cn(CCCSC(=N)N)c4ccccc34)C(=O)NC2=O)c2ccccc21 [Ro 31-8220 Mesylate],102 ± 4%
18,CNC(=O)c1cc(Oc2ccc(NC(=O)Nc3ccc(Cl)c(C(F)(F)F)c3)cc2)ccn1 [Sorafenib tosylate],69.2 ± 10%
19,Cc1cc(Nc2nn(-c3ccccc3)c(=O)c3ccccc23)n[nH]1 [Phthalazinone pyrazole],101 ± 15%
20,CS(=O)(=O)CCNCc1ccc(-c2ccc3ncnc(Nc4ccc(OCc5cccc(F)c5)c(Cl)c4)c3c2)o1 [Lapatinib ditosylate monohydrate],108 ± 17%

row,Structure (SMILES),cell viability
1,CCOc1cc(/C=C(\C#N)C(N)=O)cc(CSc2ccccc2)c1O,115 ± 15%
2,O=C(NOCC1CC1)c1cc(Br)c(F)c(F)c1Nc1ccc(I)cc1Cl,113 ± 2.4%
3,Cn1cc(-c2ccc3nnc(Sc4ccc5ncccc5c4)n3n2)cn1,104 ± 4.2%
4,O=C1NC(=O)[C@@H](c2cn3c4c(cccc24)CCC3)[C@@H]1c1c[nH]c2ccccc12 [Tivantinib (ARQ 197)],115 ± 11%
5,COc1ccc2c3n(c(=NC(=O)c4cccnc4)nc2c1OC)CCN3,102 ± 2.9%
6,C[C@@H](Oc1cc(-c2cnn(C3CCNCC3)c2)cnc1N)c1c(Cl)ccc(F)c1Cl,100 ± 20%
7,CN(C)C(=O)c1ccc(S(=O)(=O)c2ccc(NC(=O)[C@@](C)(O)C(F)(F)F)c(Cl)c2)cc1,109 ± 7%
8,Cc1ccc(S(=O)(=O)/C=C/C#N)cc1,98.8 ± 3.1%
9,COc1cc2ccc(=O)oc2cc1O [Scopoletin],109.9 ± 0.78%
10,CN(C)C/C=C/C(=O)Nc1cc2c(Nc3ccc(F)c(Cl)c3)ncnc2cc1O[C@H]1CCOC1 [Afatinib (BIBW2992) Dimaleate],102 ± 7.5%
11,O=c1c(O)c(-c2cc(O)c(O)c(O)c2)oc2cc(O)cc(O)c12 [Myricetin],114 ± 17%
12,Nc1ncnc2c1ncn2[C@@H]1O[C@H](COP(=O)(O)O)[C@@H](O)[C@H]1O [Adenosine 5'-monophosphate],113 ± 2.5%
13,C#Cc1cccc(Nc2ncnc3cc4c(cc23)OCCOCCOCCO4)c1 [Icotinib Hydrochloride],105 ± 9.2%
14,CCS(=O)(=O)N1CC(CC#N)(n2cc(-c3ncnc4[nH]ccc34)cn2)C1,105 ± 8.7%
15,CC(C)n1nc(-c2cc3cc(O)ccc3[nH]2)c2c(N)ncnc21,96.2 ± 30%
16,CCc1cnn2c(NCc3ccc[n+]([O-])c3)cc(N3CCCC[C@H]3CCO)nc12,86.6 ± 15%
17,Oc1c2ccccc2c2c3c(cccc13)N=N2,103% and 104%
18,Oc1ccc2c(c1)OCO2 [Sesamol],113.6 ± 0.84%
19,Cc1ccc(NC(=O)c2ccc(CN3CCN(C)CC3)cc2)cc1Nc1nccc(-c2cccnc2)n1 [Imatinib Mesylate (STI571)],106 ± 7.4%
20,CCOc1cc(C(=O)N2CCC(N3CCN(C)CC3)CC2)ccc1Nc1ncc2c(n1)N(C1CCCC1)c1ccccc1C(=O)N2C,96.1 ± 19%
